Screens (PubChem)
MBNL1 CUG block – blocks human MBNL1 binding to CUG repeat RNA | Q9NR56 | TR-FRET MBNL1-His/biotin-(CUG)12 binding, 665/545 ratio | Potency, µM (top dose mostly 57.5 µM), for inactives: at the top dose activity change, negative = inhibition, most hits filed as inhibitors | 0.036% of 280,000 active; active means well fitted inhibition curve with a large enough effect in the signal ratio, with a control signal flat, not every such curve was filed as active; inconclusive means small, poorly fitted or top-dose-only effect, or effect the other way, or a change in a side signal; inactive means no such curve, though single readings can be large or run the other way; the % refers to the signal ratio; further: potency means the concentration at half of the fitted maximal effect; on the % scale 0 is the no-effect control and ±100 the full control effect
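MBNL1-His + Biotin-(CUG)12, cpd titration 92 nM–58 uM; Tb anti-His Ab 0.055 ng/ul, SA-XL665 5 nM (final); 60 min RT; ratiometric 665/545 nm, Ex 340 nm; normalized to buffer and full-complex controls.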
Gal4-VP16 FLuc – Gal4-VP16 reporter inhibition counter-screen; 3.5% of 310,000 active; Potency, µM (highest dose often 53.6 µM), for inactives: at the top dose activity, negative = inhibition, most hits filed as inhibitors; Drosophila S2 Gal4-VP16 UAS-luciferase, luminescence, 20 h;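 further: Gal4-VP16 expression switched on by copper sulfate through the metallothionein promoter; potency means the concentration at half of the fitted maximal effect; on the % scale 0 is the no-effect control and ±100 the full control effect; nearly all actives have a fitted effect of over 50% in size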
Six1-Eya2 inh – Six1/Eya2 interaction inhibition; Q15475+O00167; AlphaScreen GST-Six1/His-Eya2 binding, biochemical; stronger effect = lower value; activity change, % (test concentration not listed); 0.56% of 360,000 active; in the data active means activity change below about -65%; inconclusive means mostly about -30% to -63%; further: on the % scale 0 is the no-effect control and ±100 the full control effect
Target sequence (O00167 whole entry, looked up): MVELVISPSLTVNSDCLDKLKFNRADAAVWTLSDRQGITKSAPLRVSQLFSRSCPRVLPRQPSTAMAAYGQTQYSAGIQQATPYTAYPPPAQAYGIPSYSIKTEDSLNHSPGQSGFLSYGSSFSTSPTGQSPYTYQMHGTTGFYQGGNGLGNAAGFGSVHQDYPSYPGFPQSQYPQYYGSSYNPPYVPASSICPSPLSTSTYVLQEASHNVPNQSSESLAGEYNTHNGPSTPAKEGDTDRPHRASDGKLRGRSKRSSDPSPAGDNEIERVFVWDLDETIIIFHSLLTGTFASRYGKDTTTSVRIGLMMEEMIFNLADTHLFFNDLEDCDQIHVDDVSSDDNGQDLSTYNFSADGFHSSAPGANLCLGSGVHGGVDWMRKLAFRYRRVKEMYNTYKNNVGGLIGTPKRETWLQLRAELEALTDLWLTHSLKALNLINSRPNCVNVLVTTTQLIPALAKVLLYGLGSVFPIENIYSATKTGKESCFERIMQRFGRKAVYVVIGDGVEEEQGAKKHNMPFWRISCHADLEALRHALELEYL
Target sequence (Q15475 whole entry, looked up): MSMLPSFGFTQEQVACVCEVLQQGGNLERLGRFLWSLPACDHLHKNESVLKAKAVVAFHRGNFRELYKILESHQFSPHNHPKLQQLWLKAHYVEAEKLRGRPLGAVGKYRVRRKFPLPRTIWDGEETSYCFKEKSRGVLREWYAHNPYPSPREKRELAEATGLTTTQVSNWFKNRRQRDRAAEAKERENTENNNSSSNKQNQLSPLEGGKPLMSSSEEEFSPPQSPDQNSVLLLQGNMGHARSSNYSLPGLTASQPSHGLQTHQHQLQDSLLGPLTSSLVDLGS
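Compounds are tested against tagged Six1 and Eya2 proteins bridged by glutathione donor and nickel acceptor beads; after a one-hour incubation at 37 °C without light, AlphaScreen emission is recorded.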
CtBP-E1A blk – CtBP/E1A binding inhibition | AlphaScreen GST-E1A/His-CtBP binding, 1536-well; stronger effect = lower value | activity change, % (concentration not given with the values) | 0.49% of 340,000 active; in the data active means activity change below about -65%; inconclusive means mostly about -30% to -63%; further: on the % scale 0 is the no-effect control and ±100 the full control effect
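GST-E1A and His-tagged CtBP (125 nM each as 5X stock) were preincubated with pin-transferred compound for 2 h at 37 °C in the dark, then glutathione donor and nickel acceptor beads were added for 1 h before AlphaScreen reading.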
CBFb RUNX1 block – blocks binding between human CBF-beta and RUNX1; Q01196+Q13951; AlphaScreen CBFb-His/RUNX1-biotin binding, biochemical; Potency, µM (top dose mostly 59.8 µM), for the others: at the highest dose activity, negative = inhibition, usual class: inhibitors; 230,000 tested, under 10 active; AID 1477; further: % of control where 0% means no effect
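Interaction loss through any mechanism counts as activity. Pre-formed complex of His-CBF-beta and biotin-RUNX1 (30 nM apiece) is incubated with compound 15 min, then with 50 ng nickel and 50 ng streptavidin beads for 90 min before AlphaScreen detection.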
RORg inh – inhibitors of mouse ROR gamma transcriptional activity. P51450. Drosophila S2 Gal4-RORgamma UAS-luciferase reporter, 20 h. Potency, µM (series often up to 53.6 µM), inactives show top-dose activity change, negative = inhibition, hits mostly inhibitors. 5.4% of 310,000 active; further: potency means the concentration at half of the fitted maximal effect; on the % scale 0 is the no-effect control and ±100 the full control effect; nearly all actives have a fitted effect of over 60% in size
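Read-out: Photinus luciferase luminescence; inhibitors lower reporter signal. Insect Schneider cells with Gal4-ROR gamma fusion under metallothionein promoter, UAS reporter; 700 uM final copper sulfate induction, 20 hr, ambient temperature.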
Numbers without * were called inactive; [ ] = remark or other dose. An excerpt weighted towards active compounds, which were near 5.5% of everything screened. Unless noted, the call rests on the fitted dose curve; in most records, active means well fitted curve in the direction sought with a large enough effect; inconclusive means small, poorly fitted or top-dose-only effect, or another doubt; inactive means no such curve, though single readings can be large; an effect the other way counts as inactive or inconclusive.

`CC1=CC(=O)CC(C)(C)[C@@]1(O)/C=C/[C@@H](C)O[C@@H]1O[C@H](CO)[C@@H](O)[C@H](O)[C@H]1O` gave Six1-Eya2 inh 10 and CtBP-E1A blk 4.
For O=C(Nc1nccs1)c1cn(-c2ccccc2)nc1-c1ccncc1 the results were MBNL1 CUG block 5%, Gal4-VP16 FLuc 0%, Six1-Eya2 inh -1, CtBP-E1A blk -10, CBFb RUNX1 block inconclusive and RORg inh -33%.
O=C(C1CCC1)N1CCN(S(=O)(=O)c2ccccc2)CC1 was read as Six1-Eya2 inh 1 and CtBP-E1A blk -8.
Screening Cc1cc(C)c(C)c(S(=O)(=O)ON2C(=O)c3ccccc3C2=O)c1C returned MBNL1 CUG block 2%, Gal4-VP16 FLuc 13µM*, Six1-Eya2 inh -30, CtBP-E1A blk -1, CBFb RUNX1 block 9% and RORg inh inconclusive.
`COc1ccc(C(=O)NC2CCN(Cc3c(F)cccc3Cl)CC2)cc1OC` gave MBNL1 CUG block -1%, Gal4-VP16 FLuc -10%, Six1-Eya2 inh 5 and RORg inh -2%.
`CCN(CC)c1ccc(/C=N/NC(=O)c2c(Cl)c(C)nn2C)cc1` gave MBNL1 CUG block 18%, Gal4-VP16 FLuc inconclusive, Six1-Eya2 inh -1, CtBP-E1A blk 3, CBFb RUNX1 block 9% and RORg inh 5.6µM*.
For CCC(CO)[n+]1c(C)cc(/C=C2\Sc3ccccc3N2Cc2ccccc2)cc1C (stereo unspecified) the results were MBNL1 CUG block inconclusive, Gal4-VP16 FLuc 7.1µM*, Six1-Eya2 inh 16, CtBP-E1A blk 20, CBFb RUNX1 block 8% and RORg inh inconclusive.
`CN(C)c1ccc2cc(S(=O)(=O)O)cc(O)c2c1` gave Six1-Eya2 inh -73* and CtBP-E1A blk inconclusive.
Screening CCCCOc1cccc(C(=O)NC(=S)Nc2cccc(NC(=O)c3ccccc3Cl)c2)c1 returned Gal4-VP16 FLuc inconclusive, Six1-Eya2 inh -11, CtBP-E1A blk 2, CBFb RUNX1 block -12% and RORg inh inconclusive.
Screening CC(C)CC(=O)NC(=S)Nc1ccc(N2CCN(C(=O)c3cccs3)CC2)cc1 returned MBNL1 CUG block 6%, Gal4-VP16 FLuc 6.3µM*, Six1-Eya2 inh -16, CtBP-E1A blk -13, CBFb RUNX1 block -14% and RORg inh 7.1µM*.
O=C(Nc1cccc2cccnc12)c1cccc([N+](=O)[O-])c1 was read as MBNL1 CUG block 18%, Six1-Eya2 inh -17 and CtBP-E1A blk -7.
Screening O=C(Nc1nnc(-c2ccccc2Cl)o1)c1ccc(S(=O)(=O)N2CCCCCC2)cc1 returned MBNL1 CUG block -7%, Gal4-VP16 FLuc 0.4µM*, Six1-Eya2 inh -1, CtBP-E1A blk -5, CBFb RUNX1 block 3% and RORg inh 0.45µM*.
Screening O=C(CSc1ccccn1)Nc1ccc2c(c1)C(=O)c1ccccc1C2=O returned MBNL1 CUG block inconclusive, Gal4-VP16 FLuc inconclusive, Six1-Eya2 inh -14, CtBP-E1A blk 0, CBFb RUNX1 block 5% and RORg inh inconclusive.
`CC(C)C(=O)NC(c1ccccc1)c1cc([N+](=O)[O-])c2cccnc2c1O` (stereo unspecified) gave MBNL1 CUG block 11%, Gal4-VP16 FLuc inconclusive, Six1-Eya2 inh -90*, CtBP-E1A blk -91* and RORg inh 6.3µM*.
For CN(C)Cc1ccccc1CNC(=O)c1ccc(Cl)c(S(=O)(=O)NC2CC2)c1 the results were Six1-Eya2 inh 6 and CtBP-E1A blk -1.
`Cn1c(=O)c2c(nc(NCCc3ccccc3)n2Cc2ccc(F)cc2)n(C)c1=O` gave MBNL1 CUG block -8%, Gal4-VP16 FLuc 22µM*, Six1-Eya2 inh -4, CtBP-E1A blk 2, CBFb RUNX1 block 6% and RORg inh inconclusive.
For Cc1ccccc1OCCn1c(=S)[nH]c2ccccc21 the results were MBNL1 CUG block 41%, Gal4-VP16 FLuc 4.5µM*, Six1-Eya2 inh -4, CtBP-E1A blk -3 and RORg inh 2.5µM*.
For NC(=O)CSc1nnc(-c2ccccc2F)n1C1CC1 the results were MBNL1 CUG block -4%, Gal4-VP16 FLuc -7%, Six1-Eya2 inh -3, CtBP-E1A blk -2 and RORg inh 4%.
Screening COC(=O)NC(/C(C(=O)OC)=C(\C)NCc1ccccc1)c1ccc2ccccc2c1 (stereo unspecified) returned Gal4-VP16 FLuc 4%[10 µM], CBFb RUNX1 block 6%[13.1 µM] and RORg inh 17%[10 µM].
CS(=O)(=O)c1cccc(C(=O)Nc2nnc(C3=COCCO3)o2)c1 was read as Six1-Eya2 inh -29 and CtBP-E1A blk -11.
`Cc1ccc(C(=O)Oc2cc(C)n(C)c(=O)c2)cc1` gave MBNL1 CUG block 6%, Gal4-VP16 FLuc -1%, Six1-Eya2 inh -95*, CtBP-E1A blk -23, CBFb RUNX1 block 0% and RORg inh -1%.
`COc1ccccc1-c1c(C)[nH]n2c(=O)c(Cc3ccccc3)c(C)nc12` gave MBNL1 CUG block -7%, Gal4-VP16 FLuc 11µM*, Six1-Eya2 inh -16, CtBP-E1A blk -4, CBFb RUNX1 block 9% and RORg inh 14µM*.
For CC1=NN(c2nc3ccccc3[nH]2)C(=O)/C1=C/N(C)C the results were MBNL1 CUG block 6%, Gal4-VP16 FLuc inconclusive, Six1-Eya2 inh inconclusive, CtBP-E1A blk inconclusive, CBFb RUNX1 block inconclusive and RORg inh 5µM*.
CC1=C(C(=O)N2CCCCCC2)CC(CC(=O)NCCN2CCOCC2)C(=O)N1Cc1ccc(F)cc1 (stereo unspecified) was read as Six1-Eya2 inh 4 and CtBP-E1A blk 2.
Screening CC[C@@H]1Cn2c(c3nc(-c4cc(Cl)cc(Cl)c4Cl)nc-3n(C)c2=O)N1 returned Gal4-VP16 FLuc inconclusive, CBFb RUNX1 block 8% and RORg inh 8.9µM*.
COc1ccccc1NC(=S)NCc1ccccc1 was read as MBNL1 CUG block -2%, Gal4-VP16 FLuc inconclusive, Six1-Eya2 inh -6, CtBP-E1A blk -1 and RORg inh 14µM*.
